Records with an inconclusive call do not appear. A number with no mark means an inactive call. Calls of active or inactive are those of the source. Calls follow the shape of the dose curve; as a rule, active = well fitted cell-killing curve with a large enough effect in the repeat runs; inconclusive = weak or mixed curves, or effect the other way; inactive = flat fitted curve, though single readings scatter.
Test: qHTS assay to identify small molecule antagonists of the androgen receptor (AR) signaling pathway using the MDA cell line in the presence of 0.5 nM R1881 - cell viability counter screen (AID 1259242); also: nearly all actives have a fitted effect of over 45% in size
Details: MDA-kb2 viability, CellTiter-Fluor protease fluorescence, 16 h; series mostly up to 92.4 µM; viability change, negative = cytotoxic: at the top concentration
Text: U.S. Tox21 Program National Center for Advancing Translational Sciences [NCATS] NIH Chemical Genomics Center [NCGC] U.S. Environmental Protection Agency [EPA] National Institutes of Environmental Health Sciences [NIEHS] National Toxicology Program [NTP] U.S. Food and Drug Administration [FDA] Tox21 Assay Overview: Androgen receptor (AR) is an important member of the nuclear receptor family. Its signaling plays a critical role in AR-dependent prostate cancer and other androgen related diseases. Considerable attention has been given in the past decades to develop methods to study and screen for the environmental chemicals that have the potential to interfere with metabolic homeostasis, reproduction, developmental and behavioral functions. Therefore AR binding assay for screening androgen antagonists can be used to identify potential endocrine disruptors. MDA-kb2 cells (from ATCC, deposited by Wilson et al.) were used to screen for AR inhibitors against Tox21 compound libraries. These cells are human breast carcinoma cells that were stably transfected with a luciferase reporter gene under control of the MMTV promoter that contains response elements for both androgen receptor (AR) and glucocorticoid receptor (GR). The current screening for identification of AR inhibitors against Tox21 libraries used lower concentration of (0.5 nM) R1881 as a stimulator. The cytotoxicity of the Tox21 compound libraries against MDA-kb2 cell line was tested by measuring live-cell protease activity using CellTiter-Fluor assay in the same wells.
Tox21 Assay Protocol Summary: MDA-kb2 cells (cells cultured without CO2) were dispensed at 3,000 cells/well in 4 uL of culture medium into white wall/solid-bottom 1536-well plates (Corning Life Sciences, Corning, NY) using a Multidrop Combi (ThermoFisher Scientific, Waltham, MA) dispenser. After the assay plates were incubated at a 37C and 0% CO2 for 5 hr, 23 nL of compounds dissolved in DMSO, positive controls or DMSO only was transferred to the assay plate by a Pintool station (Kalypsys, San Diego, CA). The transfer of compounds was followed by the addition of 1 uL of 0.5 nM (final concentration) agonist (R1881)/culture medium using a Flying Reagent Dispenser (FRD, Aurora Discovery, San Diego, CA). The plates were incubated at 37C and 0% CO2 for 16 hr. For cytotoxicity assay, 1 uL of CellTiter-Fluor reagent (Promega Corporation, Madison, WI) was added to each well using the FRD and after 30 min incubation at 37C and 0% CO2, The fluorescence intensity was measured using ViewLux plate reader (PerkinElmer, Shelton, CT).
% is scaled to controls: 0 for no effect and ±100 for the full control effect.

Structure (SMILES) | viability change, negative = cytotoxic | Potency
NC(=O)OCCCc1ccccc1 | 4.57% [at 42.5 µM] | 
CCOC(=O)N(C)N=O | -0.14% | 
CS(=O)(=O)c1ccc(C(=O)C2C(=O)CCCC2=O)c(Cl)c1COCC(F)(F)F | -0.715% | 
CNC(=O)NC(O)C(Cl)(Cl)Cl (stereo not given) | -2.5% [at 42.5 µM] | 
NC1(c2ccccc2)CCCCC1 | 3.48% | 
O=C1CCCCC1Cl (stereo not given) | -2.76% | 
CCC(=O)OC1(c2ccccc2)CCN(C)CC1 | 4.87% | 
COc1ccccc1OC | 4.25% | 
CCCCOC(C)=O | 2.29% | 
COC[C@@H](NC(C)=O)C(=O)NCc1ccccc1 | 2.63% [at 42.5 µM] | 
CCCCCCCC(=O)Cl | 1.92% | 
CCOC(=O)CCl | -2.09% | 
C(COCC1CO1)OCC1CO1 (stereo not given) | 4.83% | 
O=C(O)C(Cl)Br (stereo not given) | 0.141% | 
CC(C)(C1CCC(O)CC1)C1CCC(O)CC1 (stereo not given) | 1.67% | 
CN1COCN(Cc2cnc(Cl)s2)/C1=N\[N+](=O)[O-] | -0.443% | 
CCOC(=O)CC(SP(=S)(OC)OC)C(=O)OCC (stereo not given) |  | inactive
c1ccc2c(c1)CCNC2 | -0.0307% | 
O=C/C=C/c1ccco1 | 0.22% | 
C[C@H](N)C(=O)c1ccccc1 | 5.39% | 

Structure (SMILES) | viability change, negative = cytotoxic | Potency
NC(=O)CS(=O)C(c1ccccc1)c1ccccc1 (stereo not given) | -1.9% [at 42.5 µM] | 
CC[C@H](O)C(C[C@H](C)N(C)C)(c1ccccc1)c1ccccc1 | 2.74% | 
C=CCc1cc(OC)c2c(c1)OCO2 | 3.08% | 
ClCCN1CCCC1 | 4.81% [at 42.5 µM] | 
C=C1C[C@@H]2[C@H](CC[C@]3(C)C(=O)CC[C@@H]23)[C@@]2(C)C=CC(=O)C=C12 | 2.31% [at 42.5 µM] | 
O=C(Cl)C(Cl)Cl | 2.37% | 
COP(=O)(O)OC | 1.5% | 
CCN(CCO)CCn1c(Cc2ccccc2)nc2c1c(=O)n(C)c(=O)n2C | 1.52% [at 42.5 µM] | 
CCCN1CCC[C@@H]2Cc3nc(N)ncc3C[C@H]21 | 5.1% [at 42.5 µM] | 
CC(Cc1ccccc1)NCCn1cnc2c1c(=O)n(C)c(=O)n2C (stereo not given) | 4.16% | 
N[C@@H]1C[C@H]1c1ccccc1 | 3.11% [at 42.5 µM] | 
CCC1(c2ccccc2)C(=O)N(COC)C(=O)N(COC)C1=O | 0.408% [at 42.5 µM] | 
O=c1[nH]c2ccccc2n1C1CCNCC1 | 0.297% [at 42.5 µM] | 
CCCN1CCC[C@@H]2Cc3[nH]ncc3C[C@H]21 | 0.119% [at 42.5 µM] | 
CCCC(C)C1(CC)C(=O)N=C(S)NC1=O (stereo not given) | -1.03% [at 42.5 µM] | 
OP(O)c1ccccc1 | -0.0106% | 
O=C(Cl)OCc1ccccc1 | 1.57% | 
CC(C)NCC(O)c1ccc([N+](=O)[O-])cc1 (stereo not given) | -2.38% [at 42.5 µM] | 
Brc1c(Br)c(Br)c(Br)c(Br)c1Br | 7.8% [at 8.39 µM] | 
CNC(=O)O/N=C(/CSC)C(C)(C)C | 3.02% | 

Source: PubChem BioAssay (Tox21)
